Reference: PubChem BioAssay AID1159580 (chemical genetic matrix, 2015)
Screen size: about 5,500 compounds; about 2,000 (36%) were called active. Another 18% or so got no clear call; they are omitted. Rule as the data show it: active = normalized growth mostly below about 0.91 (no sharp cut-off); inconclusive = no clear call, values can overlap the other calls; inactive = mostly above about 0.92. The list shows a part of the results.

Experiment: chemical genetic growth profiling, strain panel (AID 1159580);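 also: tested at 20 µM; growth read once vehicle control cultures reached saturation at 30 °C; 1 = growth at the plate median or of vehicle wells; lower values mean less growth of the strain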
Conditions: S. cerevisiae deletion strains, growth OD

Measured: normalized growth

CC1=C(/C=C/C(C)=C/C=C/C(C)=C/C=C/C=C(C)/C=C/C=C(C)/C=C/C(=O)[C@]2(C)C[C@@H](O)CC2(C)C)C(C)(C)C[C@H](O)C1
inactive: locus YAL021C, strain ccr4, stronger effect = lower value 1.05 | locus YAL026C, strain drs2, stronger effect = lower value 1.06 | locus YAL030W, strain snc1, stronger effect = lower value 1.01 | locus YBL061C, strain skt5, stronger effect = lower value 1.03 | locus YBR009C, strain hhf1, stronger effect = lower value 0.996 | locus YBR023C, strain chs3, stronger effect = lower value 1.03 | locus YBR171W, strain sec66, stronger effect = lower value 1.03 | locus YBR231C, strain swc5, stronger effect = lower value 0.995 | locus YBR279W, strain paf1, stronger effect = lower value 1.05 | locus YCL011C, strain gbp2, stronger effect = lower value 1.01 | locus YCL016C, strain dcc1, stronger effect = lower value 1.02 | locus YCL069W, strain vba3, stronger effect = lower value 1.04 | locus YCR088W, strain abp1, stronger effect = lower value 1.02 | locus YDL005C, strain med2, stronger effect = lower value 1.03 | locus YDL040C, strain nat1, stronger effect = lower value 1.02 | locus YDR001C, strain nth1, stronger effect = lower value 1.02 | locus YDR069C, strain doa4, stronger effect = lower value 1.05 | locus YDR137W, strain rgp1, stronger effect = lower value 1.05 | locus YDR159W, strain sac3, stronger effect = lower value 0.98 | locus YDR195W, strain ref2 0.978 | locus YDR297W, strain sur2, stronger effect = lower value 1.02 | locus YDR334W, strain swr1, stronger effect = lower value 1.02 | locus YDR335W, strain msn5, stronger effect = lower value 1.03 | locus YDR392W, strain spt3, stronger effect = lower value 0.984 | locus YEL003W, strain gim4, stronger effect = lower value 0.997 | locus YEL037C, strain rad23, stronger effect = lower value 1.02 | locus YEL061C, strain CIN8 (second series), stronger effect = lower value 1.04 | locus YER015W, strain faa2, stronger effect = lower value 1.04 | locus YER016W, strain bim1, stronger effect = lower value 1.03 | locus YER111C, strain swi4, stronger effect = lower value 1.03 | locus YER155C, strain BEM2 (second series), stronger effect = lower value 1.03 | locus YFR010W, strain ubp6, stronger effect = lower value 1.02 | locus YGL167C, strain pmr1, stronger effect = lower value 1.03 | locus YGL173C, strain kem1, stronger effect = lower value 1 | locus YGL227W, strain vid30, stronger effect = lower value 1.02 | locus YGL240W, strain doc1, stronger effect = lower value 0.968 | locus YGL253W, strain hxk2, stronger effect = lower value 1.03 | locus YHR013C, strain ard1, stronger effect = lower value 1.03 | locus YHR027C, strain rpn1, stronger effect = lower value 1 | locus YHR030C, strain SLT2, stronger effect = lower value 0.991 | locus YHR079C, strain IRE1, stronger effect = lower value 0.987 | locus YHR142W, strain chs7, stronger effect = lower value 1.06 | locus YJL092W, strain hpr5, stronger effect = lower value 1.02 | locus YJL095W, strain BCK1 (second series), stronger effect = lower value 1.02 | locus YJL095W, strain BCK1, stronger effect = lower value 1.01 | locus YJL115W, strain asf1, stronger effect = lower value 1.02 | locus YJL129C, strain trk1, stronger effect = lower value 1.05 | locus YJL154C, strain vps35, stronger effect = lower value 1.01 | locus YJL164C, strain tpk1, stronger effect = lower value 1.02 | locus YJL166W, strain qcr8, stronger effect = lower value 1.04 | locus YJR066W, strain TOR1, stronger effect = lower value 0.942 | locus YKL160W, strain elf1, stronger effect = lower value 1.02 | locus YKR026C, strain gcn3, stronger effect = lower value 1.04 | locus YKR091W, strain srl3, stronger effect = lower value 1.01 | locus YLL001W, strain dnm1, stronger effect = lower value 1 | locus YLL026W, stronger effect = lower value 1.02 | locus YLL041C, strain sdh2, stronger effect = lower value 1.03 | locus YLR027C, strain aat2, stronger effect = lower value 1.02 | locus YLR113W, strain HOG1, stronger effect = lower value 0.991 | locus YLR221C, strain rsa3, stronger effect = lower value 1 | locus YLR258W, strain gsy2, stronger effect = lower value 1.02 | locus YLR262C, strain YPT6 (second series), stronger effect = lower value 1.02 | locus YLR320W, strain mms22, stronger effect = lower value 0.981 | locus YLR342W, strain FKS1, stronger effect = lower value 1.04 | locus YLR357W, strain rsc2, stronger effect = lower value 1.06 | locus YLR370C, strain arc18, stronger effect = lower value 1.02 | locus YLR384C, strain iki3, stronger effect = lower value 1.01 | locus YML120C, strain ndi1, stronger effect = lower value 0.986 | locus YMR058W, strain fet3, stronger effect = lower value 1.05 | locus YMR125W, strain sto1, stronger effect = lower value 1.02 | locus YMR129W, stronger effect = lower value 1.02 | locus YMR205C, strain PFK2, stronger effect = lower value 0.995 | locus YMR231W, strain pep5, stronger effect = lower value 1.04 | locus YNL071W, strain lat1, stronger effect = lower value 1.03 | locus YNL183C, strain NPR1, stronger effect = lower value 0.944 | locus YNL209W, strain ssb2, stronger effect = lower value 1.02 | locus YNL322C, strain KRE1 (second series), stronger effect = lower value 1.03 | locus YNR049C, strain mso1, stronger effect = lower value 1.01 | locus YOR001W, strain rrp6, stronger effect = lower value 1.01 | locus YOR070C, strain gyp1, stronger effect = lower value 1.02 | locus YOR080W, strain dia2, stronger effect = lower value 1.03 | locus YOR083W, strain WHI5, stronger effect = lower value 0.993 | locus YOR106W, strain vam3, stronger effect = lower value 1.05 | locus YOR231W, strain MKK1, stronger effect = lower value 1.01 | locus YOR265W, strain rbl2, stronger effect = lower value 1.02 | locus YOR270C, strain vph1, stronger effect = lower value 1.16 | locus YOR290C, strain snf2, stronger effect = lower value 1.04 | locus YPL051W, strain arl3, stronger effect = lower value 1.06 | locus YPL078C, strain atp4, stronger effect = lower value 1.05 | locus YPL106C, strain sse1, stronger effect = lower value 1.05 | locus YPL240C, strain hsp82, stronger effect = lower value 1.01 | locus YPL256C, strain CLN2, stronger effect = lower value 0.995
active: locus YNL248C, strain rpa49, stronger effect = lower value 1.12 [resistant]
